PubChem BioAssay AID588334 (Broad Institute, 2011)
Among all 300,000 compounds or so, about 2,300 (0.77%) were called active.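 The calls were made as follows: active = mean activation of at least 80% with every replicate also reaching 80%; inconclusive = mean reaches 80% but some replicate falls short; inactive = the rest.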 The full list was thinned out, with actives kept by preference.

test: MITF-driven TRPM1 luciferase induction in melanoma cells – cell-based, SK-MEL-5, single point, primary screen (AID 588334); settings: SK-MEL-5 TRPM1-promoter luciferase, 24 h; at 12.5 µM; stronger effect = higher value; % of positive control, neutral wells = 0;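 also: 0% = neutral control wells and 100% = parthenolide positive control wells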

activation, active:
C=CCNC(=O)/C=C/c1ccc(C(C)C)cc1 89.4%
COC(=O)c1ccc(Nc2ncnc3sccc23)cc1 93.3%
Clc1ccccc1SCc1nc2ccccc2[nH]1 98.6%
c1ccc(CSc2nnc(-c3ccco3)n2Cc2ccccc2)cc1 94.3%
COC(=O)c1ccc(NCC(=O)c2ccccc2)cc1 146%
Cc1cc(/C=C2/SC(=O)N(CC(=O)OC(C)C)C2=O)c(C)n1C 97.9%
C=CCNc1cnn(-c2ccc(C)cc2)c(=O)c1Cl 108%
O=C(NC1CCCCC1)c1ccc(-c2ccc(Cl)cc2)o1 111%
CCN(CC)c1ccc(C(=O)OCC(=O)c2ccco2)cc1 83.2%
Cc1ccc(C(=O)NNC(=O)c2ccc3c(c2)OCCO3)cc1 109%
CCCn1nnc2sc3c(c2c1=O)CCC(C)C3 (stereo not drawn) 99.2%
Cc1occc1C(=O)Nc1nnc(C2CCCCC2)s1 91.3%
COc1ccc2nc(SCc3ccccc3)nc(C)c2c1 91.9%
C1=C(CCNc2ncnc3c2cnn3-c2ccccc2)CCCC1 94.3%
Cc1nc2cc(NCc3cccs3)ccc2n1C 90.7%
CCS(=O)(=O)Nc1ccc(C(=O)NCCSc2ccccc2)cc1 82.4%
FC(F)(F)c1cccc(N/N=C/c2ccccc2)c1 88.5%
FC(F)(F)c1ccnc(Oc2ccc(C3=NCCS3)cc2)c1 102%

activation, inactive:
CCCCOc1ccc(-c2nnc(-c3ccco3)o2)cc1 30.3%
COc1ccc(NC(=O)/C(N=Nc2cccc(S(=O)(=O)Nc3ccc(SC(F)F)cc3)c2)=C(\C)O)cc1 -7.51%
Cc1ccc(Cn2c(C)c3cnn(CC(=O)NCCN4CCOCC4)c(=O)c3c2C)cc1 -2.1%
CCOC(=O)C(C)n1cnc2sc(C)c(C)c2c1=O (stereo not drawn) 2.04%
COc1ccc(C(=O)Nc2cc(S(=O)(=O)N3CCCC3)ccc2Cl)cc1 5.82%
CCCN(CCC)S(=O)(=O)c1cc2c(cc1Br)CCN2C(=O)CC 3.88%
Cc1ccc(OCCNC(=O)c2cccc(S(=O)(=O)N3CCN(Cc4ccccc4)CC3)c2)cc1 -0.856%
Nc1cc(=O)n(Cc2ccccc2)c(=O)n1Cc1ccccc1 -2.74%
CC(=O)OC1CCC2(C)C(=CCC3C4CC(=O)N(O)C(=O)C4(C)CCC32)C1 (stereo not drawn) -5.88%
CCOc1ccc(Cn2nnc(C(=O)NCc3ccccc3)c2N)cc1 0.298%
O=C(CSc1nnc(-c2ccco2)n1CC1CCCO1)c1ccccc1 (stereo not drawn) 5.67%
Cc1ccc(C(=O)CNc2ccc(F)cc2)cc1 -0.394%
COc1ccc2c(c1)CCc1c(C(=O)N3CCc4ccccc4C3)noc1-2 18.4%
Cc1ccc(NC(=O)C2CCC(C(C)(C)C)CC2)cc1S(=O)(=O)N1CCOCC1 (stereo not drawn) -5.55%
COC(=O)Cc1c(C)c2ccc(OCC(=O)NCc3ccc4c(c3)OCO4)cc2oc1=O -3.93%
COc1ccc(CCNC(=O)c2ccccc2OCc2ccccc2)cc1 -7.11%
COc1ccc(Cn2cc(CN3CCS(=O)(=O)N(Cc4ccc(-c5cccc(Cl)c5)cc4)C(C)C3=O)nn2)cc1 (stereo not drawn) 0.982%
COc1ccc(CCNCc2c(-c3ccccc3)n(C)c3ccccc23)cc1 2.46%
O=C(NC1CCCCCC1)c1cccnc1Sc1ccc(Cl)cc1 6.6%
COC(=O)c1ccc(NC(=O)Nc2ccc(C)cc2)cc1 25.4%
C=CC(=O)Nc1ccc(Nc2ccnc(Nc3ccc(N4CCN(C)CC4)cc3)n2)cc1 -13.2%
O=C(O)c1ccc(N/N=C/c2ccc3ncccc3c2)cc1 -58.9%
COc1ccc(C(=O)NC(=S)NC2CCCCC2)cc1 73.7%
CCN(CC)C(=O)[C@H]1C[C@H](CC(=O)NCC23CC4CC(CC(C4)C2)C3)C(=O)N2CCc3c([nH]c4cc(CCC(=O)N(C)C)ccc34)[C@]12C -10.9%
O=S(=O)(Nc1ccc2ccccc2c1)N1CCCCC1 3.28%
CSc1ccccc1NC(=O)c1cc(Cl)sc1Cl 3.8%
CC(C)N(C(=O)[C@H]1C[C@H](CC(=O)NCCC2=CCCCC2)C(=O)N2CCc3c([nH]c4cc(CCC(=O)N(C)C)ccc34)[C@]12C)C(C)C 10.3%
O=C(Nc1cccc(S(=O)(=O)N2CCCC2)c1)c1cncc(Br)c1 15.2%
O=[N+]([O-])c1cccc(C2=NCCS2)c1 -11.6%
CCC1([N+](=O)[O-])COC(c2ccc(C)cc2)OC1 (stereo not drawn) 1.68%
NC(=O)c1ccc(N2CCCC2)nc1 -7.45%
CC(C)c1ccc(C=NNc2ccc([N+](=O)[O-])cn2)cc1 16.4%
COC(=O)Cc1[nH]n(-c2nc3ccccc3s2)c(=O)c1C(C)=Nc1ccc(OC)cc1 -94.9%
Nc1cc2c(cc1Br)-c1ccc(F)cc1C2=O 7.07%
CCC(CO)Oc1cc(NC(=O)c2cccc3ccccc23)c2ncn(C(C)C)c2c1 (stereo not drawn) -4.63%
Brc1ccc(CSc2ccc(-c3ccco3)nn2)cc1 71.9%
Cc1c(NC(=O)c2cc(-c3ccc(Br)cc3)on2)c(=O)n(-c2ccccc2)n1C 6.12%
CC(=O)OC1CCC2C3CCC4=C(CC(F)C(=O)C4)C3CCC12C (stereo not drawn) 0.663%
CCOC(=O)C1=CN(Cc2ccc(Br)cc2)S(=O)(=O)N(C)C1C (stereo not drawn) -0.639%
Cc1cc(NC(=O)C(C)SCC(=O)Nc2cccc(S(=O)(=O)N3CCCCCC3)c2)no1 (stereo not drawn) -15.9%
COc1ccc(CNC(=O)C[C@H]2C[C@H](C(=O)N3CCOCC3)[C@@]3(CCC4CCCC4)c4[nH]c5ccc(Cl)cc5c4CCN3C2=O)cc1OC -70.8%
CN(C(=O)c1cccc(NC(=O)Cc2ccc(NC(=O)C3CCCN(C(=O)C4CC4)C3)cc2)c1)C1CC1 (stereo not drawn) -7.94%
CCOC(=O)c1ccccc1NC(=O)CSc1nc2c(sc(=S)n2CC)c(=O)[nH]1 1.55%
CC(=NNC(=O)c1ccncc1)c1ccc(Cl)c(Cl)c1 4.45%
CCN(CC(=O)Nc1c(F)cccc1F)C(=O)Cc1cccs1 11.6%
Cc1cc([N+](=O)[O-])ccc1NC(=O)C1CCCO1 (stereo not drawn) -1.67%
O=C(NCCC1=CCCCC1)c1ccc(Cl)c([N+](=O)[O-])c1 31.3%
c1ccc(CCc2nc(-c3ccncc3)no2)cc1 57.8%
CN(CCc1ccccc1)C(=O)c1cccc(NC(=O)Cc2cccc(NC(=O)C3CCCN(C(=O)C4CCC4)C3)c2)c1 (stereo not drawn) -9.62%
COc1ccc(CNC(=O)COC(=O)C2=Cc3ccccc3OC2)cc1 -1.47%
CCCCc1ccc(NC(=S)NCCCN2CCOCC2)cc1 13.8%
COc1ccc(CNc2nc(NCc3ccc(OC)cc3)c3ncn(C4CCCC4)c3n2)cc1 -22%
COc1cc(/C=C2\Oc3ccc(C#Cc4ccc(O)cc4)cc3C2=O)cc(OC)c1 -73.4%
O=C(CSc1nnc(-c2ccco2)n1-c1ccccc1)NCCc1ccccc1 -10.2%
Cc1ccc(S(=O)(=O)N2CCN(C(=O)c3cc(S(=O)(=O)N4CCOCC4)ccc3F)CC2)cc1 -4.55%
O=C(COC(=O)c1ccccc1)c1ccc2c(c1)OCCO2 17.6%
N#CC(Cc1cc2ccccc2n1S(=O)(=O)c1ccccc1)OCc1ccccc1 (stereo not drawn) -2.16%
Cn1cc(C2OC(=O)c3ccccc32)c2ccccc21 (stereo not drawn) -10.6%
Cc1cccc(NC(=O)Nc2cccc(Oc3c(F)c(F)c(F)c(F)c3F)c2)c1 16.2%
COc1ccc(OCc2cc(C(=O)NCC3(C)COC3)no2)c(Cl)c1 37.2%
CCOc1cc(C(=O)N(Cc2ccccc2)c2ccc(C)cc2)ccc1OCC(=O)N1CCOCC1 -10.1%
N#CCc1c[nH]c2ccc([N+](=O)[O-])cc12 11.4%
CCCN(C(=O)CSc1nnc(N)s1)c1c(N)n(Cc2ccccc2)c(=O)[nH]c1=O -11.7%
S=C(NCc1ccc(Cl)cc1)NC1CCCCC1 -7.01%
Cc1nc2cc(NC(=O)Nc3cccc(F)c3)ccc2n1C 12.9%
O=C(COC(=O)c1ccccc1C(=O)c1ccccc1)c1ccco1 1.5%
Oc1cccc(/C=N/Nc2ccc(Cl)nn2)c1O -6.43%
CCCc1nc(SCC(=O)Nc2ccc(S(=O)(=O)N(C)C)cc2)c2ccccc2n1 -0.188%
O=C(NCCc1ccccc1)c1cccc(NC(=O)c2ccccc2)c1 20.5%
COc1cccc(C(=O)CC(=O)C(=O)Nc2ccc([N+](=O)[O-])cc2C)c1 0.189%
